Inconclusive results are not listed. Activity calls are given as the source filed them. Unless noted, the call rests on the fitted dose curve; in most records, active means well fitted curve in the direction sought with a large enough effect in the repeat runs; inconclusive means weak or mixed curves; inactive means no such curve, though single readings can be large; an effect the other way counts as inactive or inconclusive.
Legend:
[1] = qHTS assay to identify small molecule agonists of the NFkB signaling pathway - cell viability counter screen (AID 1159515; calls by dose curve; further: series mostly up to about 61 µM; on the % scale 0 is the no-effect control and ±100 the full control effect; nearly all actives have a fitted effect of over 55% in size)
In short: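 Cells are seeded (2,000 NFkB-bla ME-180 per well), rested overnight, and dosed with DMSO-dissolved compounds for 5 hr at 37 C. Viability is then read by CellTiter-Glo luminescence after 30 min at room temperature.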

[2] = qHTS assay to identify small molecule agonists of the endoplasmic reticulum stress response signaling pathway (AID 1159516; active means well fitted activation curve with a large enough effect in the signal ratio in the repeat runs, not every such curve was filed as active; the % refers to the signal ratio; further: on the % scale 0 is the no-effect control and ±100 the full control effect)
In short: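 Cells are seeded at 1,500 per well and incubated overnight. Compounds in DMSO are added for 5 hr at 37 C, then beta-lactamase FRET substrate for 2 hr at room temperature, and fluorescence at 460 and 530 nm is measured.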

[3] = qHTS assay to identify small molecule agonists of the endoplasmic reticulum stress response signaling pathway - cell viability counter screen (AID 1159517; calls by dose curve;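 further: HeLa cells carrying an ER stress response element beta-lactamase reporter; series mostly up to about 61 µM; on the % scale 0 is the no-effect control and ±100 the full control effect; nearly all actives have a fitted effect of over 50% in size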)
In short: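 In parallel with the ESRE reporter read, cytotoxicity was scored by CellTiter-Glo luminescence (30 min, room temperature) on HeLa ESRE-bla cells dosed for 5 hr.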

[4] = qHTS assay to identify small molecule antagonists of the retinoid-related orphan receptor gamma (ROR-gamma) signaling pathway - cell viability counter screen (AID 1159520); further: on the % scale 0 is the no-effect control and ±100 the full control effect; nearly all actives have a fitted effect of over 50% in size
In short: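 Tet-on ROR gamma CHO cells were given compounds for 2 hr, then doxycycline hyclate at 1 uM final, and incubated 16 hr at 37 C. Viability was measured as ATP content by CellTiter-Glo luminescence.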

[5] = target: Nuclear receptor ROR-gamma (Homo sapiens) (UniProt P51449); test: qHTS assay to identify small molecule antagonists of the retinoid-related orphan receptor gamma (ROR-gamma) signaling pathway (AID 1159521;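 further: CHO cells with doxycycline inducible ROR-gamma driving an RORE luciferase reporter; top concentration of the series differs between compounds; on the % scale 0 is the no-effect control and ±100 the full control effect; nearly all actives have a fitted effect of over 50% in size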)
In short: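 Tet-on ROR-gamma CHO cells with ROR response element-luciferase reporter; compounds added 2 hr before 1 uM doxycycline induction, then 16 hr at 37 C. Antagonism scored as decreased ONE-Glo luminescence.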

[6] = qHTS assay to identify small molecule agonists of the AP-1 signaling pathway - cell viability counter screen (AID 1159525; calls by dose curve; further: nearly all actives have a fitted effect of over 55% in size)
In short: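 Same-well cytotoxicity counter screen of the Tox21 10K library in ME-180 cells. The readout is ATP-dependent luminescence after 5 h compound treatment. Data are normalised to DMSO and tetra n-octyl ammonium bromide controls.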

[7] = qHTS assay to identify small molecule agonists of the AP-1 signaling pathway (AID 1159526; calls by dose curve; further: on the % scale 0 is the no-effect control and ±100 the full control effect)
[8] = target: Retinoic acid receptor RXR-alpha (Homo sapiens) (UniProt P19793); test: qHTS assay to identify small molecule agonists of the RXR signaling pathway (AID 1159527; calls by dose curve; further: on the % scale 0 is the no-effect control and ±100 the full control effect; nearly all actives have a fitted effect of over 35% in size)
Retinoic acid receptor RXR-alpha (Homo sapiens), sequence (P19793 whole entry, looked up): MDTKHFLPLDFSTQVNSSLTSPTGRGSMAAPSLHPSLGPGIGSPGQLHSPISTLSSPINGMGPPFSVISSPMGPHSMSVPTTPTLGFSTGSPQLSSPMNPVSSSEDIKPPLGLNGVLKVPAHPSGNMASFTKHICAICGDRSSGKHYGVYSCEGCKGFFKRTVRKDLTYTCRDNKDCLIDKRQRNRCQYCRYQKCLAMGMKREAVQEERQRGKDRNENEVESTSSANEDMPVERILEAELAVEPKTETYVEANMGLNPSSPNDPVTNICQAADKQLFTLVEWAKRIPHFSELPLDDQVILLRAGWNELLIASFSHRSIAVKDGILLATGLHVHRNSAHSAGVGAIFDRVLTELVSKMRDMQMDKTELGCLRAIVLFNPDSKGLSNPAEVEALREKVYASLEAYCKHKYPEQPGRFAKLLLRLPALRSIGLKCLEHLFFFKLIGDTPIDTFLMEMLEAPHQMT
In short: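 GeneBLAzer RXR-alpha-UAS-bla HEK 293T cells in 2% charcoal-stripped FBS medium were exposed to compounds for 16 hr at 37 C in agonist mode. Beta-lactamase reporter read as 460/530 nm FRET ratio after 2 hr substrate loading.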

[9] = qHTS assay to identify small molecule agonists of the RXR signaling pathway - cell viability counter screen (AID 1159529); further: series mostly up to about 77 µM; on the % scale 0 is the no-effect control and ±100 the full control effect; nearly all actives have a fitted effect of over 50% in size
In short: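 RXR-alpha-UAS-bla HEK 293T cells in medium with 2% charcoal-stripped FBS were pre-incubated 5 hr, then compound-treated 16 hr at 37 C. Viability was read by CellTiter-Glo luminescence in the same wells as the beta-lactamase assay, with tetraoctyl ammonium bromide as positive control.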

[10] = qHTS assay to identify small molecule antagonists of the retinoid acid receptor (RAR) signaling pathway - cell viability counter screen (AID 1159551); further: on the % scale 0 is the no-effect control and ±100 the full control effect; nearly all actives have a fitted effect of over 35% in size
In short: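 Cells (C3RL4) are plated, incubated overnight, dosed with compound in DMSO, then given retinol at 1 uM final. After 6 h at 37 C, CellTiter-Glo is added and luminescence read following 30 min at room temperature.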

[11] = qHTS assay to identify small molecule antagonists of the retinoic acid receptor (RAR) signaling pathway (AID 1159552)
In short: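 Retinol signaling pathway inhibitors screened in C3RL4 RARE-luciferase reporter cells seeded overnight at 37 C, then compounds added with 1 uM (final) retinol as pathway substrate. After 6 hr at 37 C, luciferase luminescence read after 30 min at room temperature.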

[12] = qHTS assay to identify small molecule agonists of the retinoic acid receptor (RAR) signaling pathway (AID 1159553); further: on the % scale 0 is the no-effect control and ±100 the full control effect
In short: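 Seed C3RL4 reporter cells at 1,000 per well and incubate overnight at 37 C. Add compounds in DMSO, incubate 6 hr. Add luciferase reagent, wait 30 min at room temperature, read luminescence.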

[13] = target: Luciferin 4-monooxygenase (Photinus pyralis) (UniProt P08659); test: qHTS assay to identify small molecule inhibitors of firefly luciferase (AID 1224835); further: series mostly up to about 120 µM; on the % scale 0 is the no-effect control and ±100 the full control effect; nearly all actives have a fitted effect of over 25% in size
Luciferin 4-monooxygenase (Photinus pyralis), sequence (P08659 whole entry, looked up): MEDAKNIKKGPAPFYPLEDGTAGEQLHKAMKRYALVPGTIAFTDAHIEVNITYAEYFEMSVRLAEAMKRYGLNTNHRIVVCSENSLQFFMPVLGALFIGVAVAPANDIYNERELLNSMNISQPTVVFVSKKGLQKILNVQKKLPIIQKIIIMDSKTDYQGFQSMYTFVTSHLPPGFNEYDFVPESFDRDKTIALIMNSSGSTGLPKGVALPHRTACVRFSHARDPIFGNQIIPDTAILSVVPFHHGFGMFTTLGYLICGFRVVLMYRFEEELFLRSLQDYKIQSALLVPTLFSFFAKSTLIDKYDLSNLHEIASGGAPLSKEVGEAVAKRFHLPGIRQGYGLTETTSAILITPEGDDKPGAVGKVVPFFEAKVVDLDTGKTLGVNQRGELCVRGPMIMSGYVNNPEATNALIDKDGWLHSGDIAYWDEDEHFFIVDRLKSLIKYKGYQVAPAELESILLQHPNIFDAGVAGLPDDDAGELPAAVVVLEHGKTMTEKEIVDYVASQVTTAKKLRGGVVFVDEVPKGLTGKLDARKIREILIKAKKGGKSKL
In short: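 Biochemical qHTS: compounds run as interplate titrations against purified firefly enzyme, with D-luciferin and ATP each at its KM concentration. Light output recorded by CCD imaging.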

[14] = qHTS assay to identify small molecule agonists of the constitutive androstane receptor (CAR) signaling pathway - cell viability counter screen (AID 1224836); further: series mostly up to about 92 µM; on the % scale 0 is the no-effect control and ±100 the full control effect; nearly all actives have a fitted effect of over 45% in size
In short: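 HepG2 cells stably carrying hCAR and a CYP2B6-2.2kb reporter; 15-concentration compounds plus PK11195 (final 0.75 uM), 23 hr at 37 C/5% CO2. Viability read by CellTiter-Fluor fluorescence.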

[15] = qHTS assay to identify small molecule antagonists of the constitutive androstane receptor (CAR) signaling pathway - cell viability counter screen (AID 1224837); further: series mostly up to about 92 µM; on the % scale 0 is the no-effect control and ±100 the full control effect; nearly all actives have a fitted effect of over 45% in size
In short: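 Viability was measured with CellTiter-Fluor in a HepG2 line carrying stably transfected hCAR and a CYP2B6-2.2kb construct. Cells were exposed for 23 hr at 37 C to 15 compound concentrations with 50 nM CITCO as agonist.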

[16] = qHTS assay to identify small molecule antagonists of the estrogen related receptor signaling pathway with the pleiotropic PPARgamma coactivator (PGC) from Tox21 10K library - cell viability counter screen (AID 1224840; active means well fitted cell-killing curve with a large enough effect in the repeat runs, not every such curve was filed as active; further: on the % scale 0 is the no-effect control and ±100 the full control effect; nearly all actives have a fitted effect of over 40% in size)
In short: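 Multiplexed viability counter screen in the PGC/ERR cell line: cells treated with DMSO-dissolved compounds for 17.5 hours at 37 C, then viability measured as CellTiter-Fluor fluorescence.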

[17] = qHTS assay to identify small molecule antagonists of the vitamin D receptor (VDR) signaling pathway - cell viability counter screen (AID 743225)
In short: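 VDR-UAS-bla HEK 293T cells were plated and incubated 4 h at 37C, then dosed with compound plus 3 nM (final) 1-alpha,25-dihydroxyvitamin D3 for 16 h. After the 2 h beta-lactamase read, viability in the same wells was read as CellTiter-Glo luminescence after 30 min at room temperature.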

[18] = qHTS assay to identify small molecule antagonists of the estrogen related receptor (ERR) signaling pathway from Tox21 library - cell viability counter screen (AID 1224834); further: on the % scale 0 is the no-effect control and ±100 the full control effect; nearly all actives have a fitted effect of over 30% in size
In short: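 ERR cells, 2,000/well; 6 h settle at 37 C/5% CO2; pin-tool compound transfer in DMSO; 17.5 h at 37 C; CellTiter-Fluor, 30 min; fluorescence intensity.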

[19] = target: Nuclear receptor subfamily 1 group I member 3 (Homo sapiens) (UniProt Q14994); test: qHTS assay to identify small molecule antagonists of the constitutive androstane receptor (CAR) signaling pathway (AID 1224838);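 further: HepG2 cells stably expressing hCAR with CYP2B6 luciferase reporter stimulated by CITCO; on the % scale 0 is the no-effect control and ±100 the full control effect; nearly all actives have a fitted effect of over 40% in size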
Nuclear receptor subfamily 1 group I member 3 (Homo sapiens), sequence (Q14994 whole entry, looked up): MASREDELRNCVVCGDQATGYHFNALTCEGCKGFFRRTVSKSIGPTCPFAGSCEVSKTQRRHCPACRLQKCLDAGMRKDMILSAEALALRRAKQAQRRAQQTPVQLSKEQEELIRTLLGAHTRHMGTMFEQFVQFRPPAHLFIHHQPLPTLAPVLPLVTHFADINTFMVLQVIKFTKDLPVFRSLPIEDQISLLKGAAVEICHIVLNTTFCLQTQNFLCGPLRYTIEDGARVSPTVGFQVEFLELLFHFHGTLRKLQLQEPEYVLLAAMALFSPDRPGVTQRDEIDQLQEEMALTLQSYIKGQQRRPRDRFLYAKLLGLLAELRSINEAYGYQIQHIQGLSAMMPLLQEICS
In short: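 Antagonist mode used CITCO at a final 50 nM to activate CAR in human hepatoma HepG2 cells carrying stable hCAR and a 2.2 kb CYP2B6 promoter-luciferase construct. Compounds were tested at 15 concentrations over 24 h, with luminescence as the end point.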

[20] = target: Nuclear receptor subfamily 1 group I member 3 (Homo sapiens) (UniProt Q14994); test: qHTS assay to identify small molecule agonists of the constitutive androstane receptor (CAR) signaling pathway (AID 1224839); further: series mostly up to about 92 µM; on the % scale 0 is the no-effect control and ±100 the full control effect; nearly all actives have a fitted effect of over 15% in size
In short: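 HepG2 cells stably co-transfected with hCAR and a CYP2B6-2.2kb luciferase reporter; compounds at 15 concentrations with 0.75 uM PK11195 present. After 24 hr at 37 C, luciferase read by ONE-Glo luminescence.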

CC(C)(C)C(=O)CC(=O)C(C)(C)C
inactive: outcome [1] | Potency [2] | outcome [3] | outcome [4] | outcome [5] | outcome [6] | Potency [7] | Potency [8] | Potency [9] | outcome [10] | outcome [11] | Potency [12] | Potency [13] | outcome [14] | outcome [15] | outcome [16]

CCC(=O)OCCOc1ccccc1
inactive: outcome [17] | outcome [1] | Potency [2] | outcome [3] | outcome [4] | outcome [5] | outcome [6] | Potency [7] | Potency [8] | Potency [9] | outcome [10] | outcome [11] | Potency [12] | outcome [18] | Potency [13] | outcome [15] | outcome [16]

CCCC(=O)CC
inactive: outcome [1] | Potency [2] | outcome [3] | outcome [4] | outcome [5] | outcome [6] | Potency [7] | Potency [8] | Potency [9] | outcome [10] | outcome [11] | outcome [18] | Potency [13] | outcome [14] | outcome [15] | outcome [19] | Potency [20] | outcome [16]

CC(=O)Nc1ccc(S(=O)(=O)Nc2cc(C)on2)cc1
inactive: outcome [17] | outcome [1] | Potency [2] | outcome [3] | outcome [4] | outcome [5] | outcome [6] | Potency [7] | Potency [8] | Potency [9] | outcome [10] | Potency [12] | outcome [18] | Potency [13] | outcome [14] | outcome [15] | outcome [16]

CC[N+](C)(CC)CC
inactive: outcome [1] | Potency [2] | outcome [3] | outcome [4] | outcome [5] | outcome [6] | Potency [7] | Potency [8] | Potency [9] | outcome [10] | Potency [12] | outcome [18] | Potency [13] | outcome [14] | outcome [15] | outcome [19] | Potency [20] | outcome [16]

CCCC(=O)OC
inactive: outcome [17] | outcome [1] | Potency [2] | outcome [3] | outcome [4] | outcome [5] | outcome [6] | Potency [7] | Potency [8] | Potency [9] | outcome [10] | Potency [12] | outcome [18] | Potency [13] | outcome [15] | outcome [16]

NNC(=O)OCc1ccccc1
inactive: outcome [17] | outcome [1] | Potency [2] | outcome [3] | outcome [4] | outcome [5] | outcome [6] | Potency [7] | Potency [8] | Potency [9] | outcome [10] | Potency [12] | outcome [18] | Potency [13] | outcome [14] | outcome [15] | outcome [19] | outcome [16]

C[C@@H]1NC(=O)[C@@H](N)CNC(=O)[C@H](C2CCNC(N)=N2)NC(=O)/C(=C/NC(N)=O)NC(=O)[C@H](CNC(=O)C[C@@H](N)CCCN)NC1=O (stereo not given in full)
inactive: viability change, negative = cytotoxic [17] 3.48% [at 0.628 µM] | activity, negative = cytotoxic [1] 1.55% [at 0.628 µM] | activation [2] 0.164% [at 0.628 µM] | activity change, negative = cytotoxicity [3] 13.9% [at 0.628 µM] | activity, negative = cytotoxicity [4] 1.69% [at 0.349 µM] | activity change, negative = inhibition [5] 9.3% [at 0.35 µM] | viability change, negative = cytotoxic [6] 0.985% [at 0.29 µM] | activation [7] -1.11% [at 0.29 µM] | activation [8] 5.99% [at 0.29 µM] | activity change, negative = cytotoxicity [9] 9.35% [at 0.29 µM] | activity change, negative = cytotoxicity [10] 5.1% [at 0.349 µM] | viability change, negative = cytotoxic [18] -0.374% [at 0.349 µM] | activity change, negative = inhibition [13] -1.34% [at 0.435 µM] | viability change, negative = cytotoxic [14] -0.0447% [at 0.349 µM] | activity change, negative = cytotoxicity [15] 0.72% [at 0.349 µM] | activity, negative = inhibition [19] -10.7% [at 0.349 µM] | viability change, negative = cytotoxic [16] 10.7% [at 0.349 µM]

C[C@@H]1CC[C@@]2(OC1)O[C@H]1C[C@H]3[C@@H]4CC[C@H]5C[C@@H](O)CC[C@]5(C)[C@H]4CC(=O)[C@]3(C)[C@H]1[C@@H]2C
inactive: viability change, negative = cytotoxic [17] -3.49% [at 6.95 µM] | activity, negative = cytotoxic [1] 6.74% [at 6.95 µM] | activation [2] 3.05% [at 6.95 µM] | activity change, negative = cytotoxicity [3] -1.94% [at 6.95 µM] | activity, negative = cytotoxicity [4] 4% [at 8.39 µM] | activity change, negative = inhibition [5] 0.0168% [at 8.39 µM] | viability change, negative = cytotoxic [6] 2.16% [at 6.97 µM] | activation [7] -4.54% [at 6.97 µM] | activation [8] 2.2% [at 6.98 µM] | activity change, negative = cytotoxicity [9] -0.0245% [at 6.97 µM] | activity change, negative = cytotoxicity [10] -1.39% [at 8.39 µM] | viability change, negative = cytotoxic [18] 0.595% [at 8.39 µM] | activity change, negative = inhibition [13] 8.12% [at 10.5 µM] | viability change, negative = cytotoxic [14] 0.858% [at 8.39 µM] | activity change, negative = cytotoxicity [15] 4.92% [at 8.39 µM] | activity, negative = inhibition [19] -17.4% [at 8.39 µM] | activation [20] 0.221% [at 8.39 µM] | viability change, negative = cytotoxic [16] -2.49% [at 8.39 µM]

— PubChem BioAssay (Tox21)
